ELG1 repair inh = inhibitors of ELG1-dependent DNA repair in HEK293T cells | HEK293T ELG1-luciferase reporter, luminescence, 16 h; DNA damage induced by 5-fluorouridine | Potency, µM (titrated, usually from 46.1 µM), inactives show top-dose activity change, negative = inhibition, most hits filed as inhibitors | 2.3% of 330,000 active; note: % is set by controls: 0 for no effect and ±100 for the full control effect; nearly all actives have a fitted effect of over 55% in size
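HEK293T cells expressing luciferase-tagged ELG1 (2,000/well) received 5-Fluorouridine plus compound or DMSO for 16 hr at 37 °C. Luciferase was read by ONE-Glo luminescence after 30 min at room temperature.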
KB-3-1 tox = kills parental KB-3-1 adenocarcinoma cells | KB-3-1 viability, CellTiter-Glo ATP luminescence, 72 h | Potency, µM (titrated, usually from 46.1 µM), actives largely listed as cytotoxic | 1.4% of 400,000 active; note: % is set by controls: 0 for no effect and ±100 for the full control effect; nearly all actives have a fitted effect of over 60% in size
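Multi-concentration cytotoxicity screen in KB-3-1 cells grown in DMEM lacking phenol red with 10% FBS. After 72 h at 37 °C with compound, ATP-dependent luminescence was recorded.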
KB-V1 MDR tox = KB-V1 MDR subline cytotoxicity | Potency, µM (titrated, usually from 46.1 µM), actives largely listed as cytotoxic | 3.4% of 400,000 active | KB-V1 MDR cells viability, CellTiter-Glo, 72 h; note: % is set by controls: 0 for no effect and ±100 for the full control effect; nearly all actives have a fitted effect of over 60% in size
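Cytotoxicity via CellTiter-Glo luminescence after 72 h compound exposure at 37 degrees C. Cells: drug-selected KB-V1 line, DMEM phenol-red free plus 10% FBS. Compounds tested at multiple concentrations; normalized data fitted to concentration-effect curves.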
SW480 rereplic = DNA re-replication induction in SW480 cells; Potency, µM (doses to about 46.1 µM), inactives show at the highest dose re-replication activation, actives largely listed as activators; AID 624297; SW480 DNA re-replication, Hoechst DNA content imaging, 48 h; 1.8% of 340,000 active; note: % of control where 0% means no effect; nearly all actives have a fitted effect of over 55% in size
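250 cells/well; 23 nL cpd via pin tool; 48 hr, 37 C, 5% CO2; Hoechst 40 min; imager read of total nuclear intensity, ex 405/em 500-530 nm.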
MCF10A rereplic = DNA re-replication induction in MCF 10a cells; MCF 10A DNA re-replication, Hoechst nuclear intensity, 48 h; Potency, µM (doses to about 46.1 µM), inactives show at the top dose activity, positive = re-replication, hits mostly activators; 2.9% of 350,000 active; AID 624296; note: % of control where 0% means no effect; nearly all actives have a fitted effect of over 50% in size
Numbers without * were called inactive; i = inactive; u = inconclusive; x = no result given; [ ] = remark or other dose. Rows were chosen to be rich in hits. Some 8.2% of all compounds tested hit in one or more screens of this group. Calls come from the whole dose curve; as a rule, active = well fitted curve in the direction sought with a large enough effect; inconclusive = small, poorly fitted or top-dose-only effect, or another doubt; inactive = no such curve, though single readings can be large; an effect the other way counts as inactive or inconclusive. Potency is the fitted concentration of half-maximal effect.

SMILES | ELG1 repair inh | KB-3-1 tox | KB-V1 MDR tox | SW480 rereplic | MCF10A rereplic
COc1cc(C2C(C#N)=C(N)OC3=C2C(=O)CC(C)(C)C3)ccc1OC(=O)N1CCOCC1 (centres undefined) | 8% | i | i | 1% | u
CC1CC2(C)C(CCC3C2CCC2(C)C(OP(=O)(N4CC4)N4CC4)CCC32)CC1=O (centres undefined) | x | i | i | -3% | 13µM*
CC[C@@H]1[C@@H]2C[C@H]3[C@H]4N(C)c5ccccc5[C@@]45C[C@@H]([C@@H]2[C@@H]5O)N3[C@H]1O | x | x | x | -3%[20.6 µM] | 1%[20.6 µM]
CCCOc1ccccc1NP(=O)(Oc1ccccc1)Oc1ccccc1 | 16% | i | i | -1% | 1%
CCCn1c(=O)n(C)c(=O)c2c(SCC(=O)NC34CC5CC(CC(C5)C3)C4)nc(CC(C)C)nc21 | 23µM* | u | i | -3% | 8%
CCCCCCn1c(=O)c(C(=O)Nc2c(C)n(C)n(-c3ccccc3)c2=O)c(O)c2ccccc21 | -14% | u | 1.6µM* | -8% | -9%
O=c1c2ccccc2nc(CN2CCCCCC2)n1-c1ccc(F)cc1 | 0% | i | i | -8% | 24%
Cc1c(C(=O)N2CCC3(CC2)OCCO3)sc2ncnc(N3CCc4ccccc4C3)c12 | 21µM* | i | u | -1% | 2%
CCC(C)c1ccc(N2C(=O)NC(=O)/C(=C/c3cccn3CCOc3ccc(C)cc3)C2=O)cc1 (centres undefined) | u | i | i | 17% | 21µM*
Cc1ccc(-c2nc3c(=O)n(C)c(=O)nc-3n(C)n2)cc1 | x | 2.6µM* | 7.3µM* | x | x
CC[C@H]1CN2CCc3cc(OC)c(OC)cc3[C@H]2C[C@@H]1C[C@@H]1NCCc2cc(OC)c(OC)cc21 | x | x | x | u | 34%
Cc1nc2c(=O)n(C)c(=O)nc-2n(C)n1 | 1.8µM* | 5.2µM* | 6.5µM* | 0.52µM* | 9.2µM*
ClCCN(CCCl)c1ccc(C=Nc2ccncc2)cc1 | x | i | i | x | x
COc1ccc(OC)c(NP(=O)(Oc2ccccc2)Oc2ccccc2)c1 | -24% | i | i | -18% | 0%
COc1ccc(/C=N\NC(=O)c2cccc(F)c2)cc1COc1ccccc1 | x | i | u | 1.5µM* | u
CC(=O)O[C@H]1C(=O)[C@@]2(C)C([C@H](OC(=O)c3ccccc3)[C@]3(O)C[C@H](O)C(C)=C1C3(C)C)[C@]1(OC(C)=O)CO[C@@H]1C[C@H]2O (some centres undefined) | -15% | u | u | u | 25%
CN(Cc1ccc(OC(F)F)cc1)Cc1nc2c(Br)cc(Br)cc2c(=O)[nH]1 | u | i | i | u | 15%
C[C@]12CC[C@H](O)C[C@H]1CC[C@@H]1[C@@H]2CC[C@]2(C)[C@@H](C3=CC(=O)OC3)CC[C@]12O | u | 1.6µM* | 1.5µM* | u | u
O=P(O)(O)Cc1ccccc1OP(=O)(c1ccccc1)c1ccccc1 | -9% | i | 23µM* | 1% | 20%
Cc1onc(-c2ccccc2Cl)c1C(=O)OCC(=O)c1ccc2c(c1)OCCO2 | 13µM* | i | u | -9% | u
Cc1ccc(Cl)c(O)c1 | x | x | x | 5% | 2%
COc1cc2c(c(OC)c1)C(=O)OC(C)CCCC(=O)CCCCC2 (centres undefined) | -14% | i | i | 0% | u
COc1ccc(-c2c3c(nc4sc5c(Cl)nc(C)nc5c24)CCC3)cc1 | 16% | 7.3µM* | u | -2% | u
O=C1NC(=O)N(CCc2ccc(F)cc2)C(=O)/C1=C\C=C\c1ccccc1 | u | 16µM* | 15µM* | 14% | 4.1µM*
Cc1ccc2c(c1)C1CN(C)CCC1N2C(=O)c1cn(-c2ccccc2)nc1-c1ccccc1 (centres undefined) | u | i | i | u | 21µM*
SMILES | ELG1 repair inh | KB-3-1 tox | KB-V1 MDR tox | SW480 rereplic | MCF10A rereplic
Nc1c(C(=O)NCCN2CCOCC2)c2nc3ccccc3nc2n1Cc1ccccc1 | u | i | u | 23µM* | 15µM*
CCOc1c(P(=S)(N(C)C)N(C)C)c(C)nn1-c1ccccc1 | 14% | i | i | -5%[9.22 µM] | 5%
COCCOC(=O)c1c(N)n(Cc2ccc(OC)cc2)c2nc3ccccc3nc12 | 15µM* | i | i | 20% | 5%
O=C1C(I)=CC(=C(c2cc(I)c(O)c(I)c2)c2ccccc2C(=O)O)C=C1I | x | x | x | -3% | u
Cc1ccc(Cn2cccc(C(=O)Nc3ccc4c(c3)OCCO4)c2=O)cc1 | x | i | u | x | x
COc1ccccc1N=Nc1ccc(N)c(C)c1 | u | i | i | 0% | -4%
O=c1oc2ccccc2c(O)c1C(c1ccccn1)c1c(O)c2ccccc2oc1=O | 8% | i | i | -7% | -3%
COC(=O)C1=C(c2ccc(F)cc2F)C[C@@H]2CC[C@H]1N2C(=O)N1CCCC1 | 4% | i | i | -4% | 16%
S=c1[nH]nc(Cn2c(-c3ccccn3)nc3ccccc32)n1-c1ccc2c(c1)OCCO2 | u | i | i | -27% | 24%
COC(=O)C1=C(c2ccc(-c3ccccc3)c(F)c2)C[C@@H]2CC[C@H]1N2C(=O)NCc1ccco1 | u | u | i | 26% | 21µM*
COc1ccc(NC(c2ccccc2)P(=O)(Oc2ccccc2)Oc2ccccc2)cc1 (centres undefined) | u | i | i | -3% | 4%
O=C(Nc1ccc(Oc2ccc(Cl)cc2)c(Cl)c1)c1cc(I)cc(I)c1O | 6% | u | u | 10% | u
CCOc1ccc2nc(N(CCN(CC)CC)C(=O)c3ccc([N+](=O)[O-])cc3)sc2c1 | 14% | i | i | u | u
O=C1Nc2ccccc2/C1=C/c1nc2ccccc2c(=O)n1-c1ccc(O)cc1 | 18µM* | i | i | u | 5%
O=C1CN(O)C(c2ccccc2)=c2cc(Br)ccc2=N1 | -1% | i | u | -1% | -6%
CCCOP(=O)(OCCC)C(Nc1ccc(C(C)C)cc1)c1ccc([N+](=O)[O-])cc1 (centres undefined) | u | u | 12µM* | 21µM* | u
COC(=O)c1ccc(NC(=O)CSc2nc3ccc(N4C(=O)C5C6C=CC(C6)C5C4=O)cc3s2)cc1 (centres undefined) | 13µM* | 21µM* | 21µM* | 0% | u
CC(C)(C)NCC(O)c1cc(Cl)c(N)c(C(F)(F)F)c1 (centres undefined) | x | x | x | 2% | -4%
CC(C)n1c(=O)c(C=Nc2cccc([N+](=O)[O-])c2)c(O)n(CCc2ccccc2)c1=O | u | i | i | -3% | 23µM*
CN(C)CCOc1ccc(/C(=C(/CCCl)c2ccccc2)c2ccccc2)cc1 | x | i | u | -102% | 4.6µM*
CCN1CCN(/C=N/c2nc(C)cs2)CC1 | u | i | i | -4% | -1%

Screening data (PubChem)
